Laboratory results published in PubChem BioAssay (EPA / NIEHS).
More than one record can exist for a structure, and the calls need not agree. The source made the active and inactive calls. Rule for the calls: active = hit-call score of the fitted dose curve at least 0.9, where 1 is the maximum; inactive = score below 0.9.

Read-out: Transforming growth factor beta 1 (TGFb1), TGFB1 (gene 7040)
Test: BSK_BE3C_TGFb1: BioMAP Diversity Plus: BE3C Assay for Transforming growth factor beta 1 (TGFb1) Biomarker Activity (AID 2283036)
Conditions: primary human bronchial epithelial cells; actives raise or lower the signal
Method: BSK_BE3C is a cell-based, multiplexed-readout assay that uses bronchial epithelial cell, a human lung primary cell, with measurements taken at 24 hours after chemical dosing in a 96-well plate.BSK_BE3C_TGFb1 is an assay component measured in the BSK_BE3C assay. It measures TGF-b1 antibody related to regulation of gene expression using ELISA technology.Data from the assay component BSK_BE3C_TGFb1 was analyzed into 1 assay endpoint. This assay endpoint, BSK_BE3C_TGFb1, was analyzed with bidirectional fitting relative to DMSO as the negative control and baseline of activity. Using a type of binding reporter, gain or loss-of-signal activity can be used to understand changes in the signaling as they relate to the gene TGFB1. Furthermore, this assay endpoint can be referred to as a primary readout, because this assay has produced multiple assay endpoints where this one serves a signaling function. To generalize the intended target to other relatable targets, this assay endpoint is annotated to the growth factor intended target family, where the subfamily is transforming growth factor beta.
The levels of cell surface (or secreted, indicated by the prefix "s") biomarker endpoints were measured by ELISA. Overt cytotoxicity to cells in confluent adherent cultures (all systems other than the BT system) was assessed by measuring total protein levels using sulforhodamine B (SRB) staining in parallel cultures at the time of biomarker measurements, indicated as SRB endpoints. For proliferation assays for adherent cell types, individual cell types are cultured at sub-confluence and relative cell numbers quantified by SRB staining at time points optimized for each system (48 h: 3C and CASM3C systems; 72 h: BT and HDF3CGF systems; 96 h: SAg system). SRB was performed by staining cells with 0.1% SRB after fixation with 10% TCA and reading wells at 560 nm.Viability and proliferation of PBMC (T cells) was quantified by Alamar Blue reduction for the SAg and BT systems. For PBMC viability (referred to as PBMC Cytotoxicity within the assay endpoint names), cells were plated (75,000/well in a 96-well plate) and then chemical samples added for 1 h before addition of activators, SEB and TSST-1 (20 ng/mL final concentration each). Cells were incubated for 90 h. Then, Alamar Blue (20 uL/well) (Invitrogen, Cat DAL1100) was added for 6 h, and the plates were read with a fluorescence microplate reader at 546/580 nm (excitation/emission). For PBMC proliferation, cells were plated and activated as above but incubated for only 16 h prior to addition of Alamar Blue. Plates were read after 6 h.

Structure (SMILES)	AC50	outcome
CC/C=C\C/C=C\C/C=C\CCCCCCCC(=O)OC	9.17 µM (active)	
CCCCCC1=CCCC1=O		inactive
CCCCCCC=O		inactive
CC(C)CCCCCOC(=O)CS		inactive
Cc1ccc([N+](=O)[O-])cc1N		inactive
C=CC(=O)NCOCCCC		inactive
CCNc1nc(NC(C)(C)C)nc(OC)n1		inactive
CCc1cccc(C)c1N(C(=O)CS(=O)(=O)O)C(C)COC (stereo not given)		inactive
C=CC(=O)OCC(C)OCC(C)OCC(C)OC(=O)C=C (stereo not given)		inactive
CCC1(C)C(=O)N(Cl)C(=O)N1Cl (stereo not given)		inactive
Oc1c(Cl)cc(Cl)c(Cl)c1Cl		inactive
Clc1cc(Cl)c(Cl)c(Cl)c1Cl		inactive
COC(OC)(C(=O)c1ccccc1)c1ccccc1		inactive
CC(c1cc(C(C)(C)C)cc(C(C)(C)C)c1O)c1cc(C(C)(C)C)cc(C(C)(C)C)c1O		inactive
Nc1ccc(C(=O)O)cc1		inactive
O=C1CCCCCCCCCCCN1		inactive
c1ccc2c(c1)[nH]c1ccccc12		inactive
C=CC(=O)OCCCCCCCC(C)C		inactive
COc1ccc(C(=O)/C(Br)=C\C(=O)O)cc1	8.23 µM (active)	inactive
O=C(Oc1ccccc1)c1ccccc1C(=O)Oc1ccccc1		inactive

Structure (SMILES)	AC50	outcome
CCCCCCOC(=O)CCCCC(=O)OCCCCCC		inactive
Fc1ccc(Br)cc1		inactive
Cc1c(O)cccc1O		inactive
COc1ccc(C(=O)c2ccccc2)c(O)c1		inactive
CC(C)[N+](C)(CCOC(=O)C1c2ccccc2Oc2ccccc21)C(C)C		inactive
C=CCCCCCCCCC=O		inactive
c1ccc2sc(SSN3CCOCC3)nc2c1		inactive
C=C(C)C(=O)OCCCCCCCCCCCC		inactive
O=C1CCCCCCCCCCC1		inactive
Oc1ccc(/C=C/c2cc(O)cc(O)c2)cc1		inactive
CCCCCCCO		inactive
CCOC(=O)/C=C\C(=O)OCC		inactive
CC1(C)CC(O)CC(C)(C)N1[O]		inactive
CCCCCCCCCCCC(C)=O		inactive
CCOC(=O)C1=NN(c2ccc(Cl)cc2Cl)C(C)(C(=O)OCC)C1 (stereo not given)		inactive
C1CNCCN1		inactive
CCCCCCCCC(CO)CCCCCC (stereo not given)		inactive
CC(Cl)COP(=O)(OCC(C)Cl)OCC(C)Cl (stereo not given)		inactive
CC1=CC=C(C(C)C)CC1		inactive
